According to PMC4336329 (PLoS ONE, 2015):
The campaign covered roughly 310,000 compounds. About 2,200 (0.71%) showed an effect of 50% or more. Effects have a minus sign here. The list comes from a sample in which strong results are over-represented; it also holds similar structures and randomly drawn compounds.

Target: human ether-à-go-go-related gene (hERG) potassium channel (human, UniProt Q12809)
Assay: primary screen, population patch clamp on CHO cells stably expressing hERG; higher = less effect of the substance

Sequence of human ether-à-go-go-related gene (hERG) potassium channel (Q12809 whole entry, looked up): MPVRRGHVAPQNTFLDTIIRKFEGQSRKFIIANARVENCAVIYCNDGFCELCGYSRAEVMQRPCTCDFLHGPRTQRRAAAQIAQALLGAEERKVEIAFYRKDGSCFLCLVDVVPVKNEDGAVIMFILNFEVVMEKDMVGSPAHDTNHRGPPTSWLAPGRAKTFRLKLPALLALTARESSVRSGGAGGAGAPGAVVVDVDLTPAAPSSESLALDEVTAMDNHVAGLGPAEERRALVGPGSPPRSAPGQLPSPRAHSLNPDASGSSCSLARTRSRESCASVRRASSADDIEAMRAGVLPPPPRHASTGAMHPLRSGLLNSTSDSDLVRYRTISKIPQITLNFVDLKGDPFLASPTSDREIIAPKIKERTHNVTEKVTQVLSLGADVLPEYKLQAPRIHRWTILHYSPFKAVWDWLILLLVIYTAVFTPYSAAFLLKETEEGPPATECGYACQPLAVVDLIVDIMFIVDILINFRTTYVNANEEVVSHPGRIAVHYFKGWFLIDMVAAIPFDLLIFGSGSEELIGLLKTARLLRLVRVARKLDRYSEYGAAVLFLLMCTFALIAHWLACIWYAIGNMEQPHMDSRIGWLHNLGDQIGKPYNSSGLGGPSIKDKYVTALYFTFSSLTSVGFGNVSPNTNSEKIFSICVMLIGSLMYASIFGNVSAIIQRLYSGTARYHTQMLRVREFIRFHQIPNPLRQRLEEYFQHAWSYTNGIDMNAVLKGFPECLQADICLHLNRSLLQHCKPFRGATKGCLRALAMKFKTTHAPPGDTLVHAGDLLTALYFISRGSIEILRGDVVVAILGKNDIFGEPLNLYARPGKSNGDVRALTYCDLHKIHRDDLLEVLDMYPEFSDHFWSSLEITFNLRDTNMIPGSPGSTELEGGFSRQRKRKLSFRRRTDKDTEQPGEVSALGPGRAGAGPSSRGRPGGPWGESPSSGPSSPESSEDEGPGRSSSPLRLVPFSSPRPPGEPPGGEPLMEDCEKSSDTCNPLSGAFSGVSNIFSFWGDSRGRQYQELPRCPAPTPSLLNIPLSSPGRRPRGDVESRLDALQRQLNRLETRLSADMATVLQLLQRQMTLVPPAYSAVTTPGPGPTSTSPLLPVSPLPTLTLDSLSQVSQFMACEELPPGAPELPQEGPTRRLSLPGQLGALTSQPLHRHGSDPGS

| SMILES | hERG current change (%, negative = inhibition) at 1uM [%] |
| --- | --- |
| O=C(NCC1CCN(C(=O)c2ccc([N+](=O)[O-])cc2)CC1)c1ccc([N+](=O)[O-])cc1 | -74.6 |
| Cc1cc2nc3ccc(N(C)C)cc3nc2cc1N | 13.3 |
| CC(C)CCn1nnnc1C(c1ccccc1)N1CCN(C)CC1 (stereo not drawn) | 9.6 |
| CC1=C(C(=O)Nc2ccccc2)C(c2coc3ccccc3c2=O)C2=C(CCCC2=O)N1 (stereo not drawn) | 10.3 |
| CCCCN(C)CCCNC(=O)C1CCC(CNS(=O)(=O)c2c(C)cc(C)cc2C)CC1 (stereo not drawn) | -76.3 |
| Cc1ccc2nc3c(c(Nc4ccc5c(c4)OCCO5)c2c1)CCC3.Cl | -5.67 |
| N=c1c(C(=O)NCC2CCCO2)cc2c(=O)n3ccccc3nc2n1Cc1ccc(Cl)cc1 (stereo not drawn) | -81.9 |
| COc1ccc(CN2CCC(C(=O)Nc3ccc(Oc4ccccc4)nc3)CC2)cc1F | -37.8 |
| O=c1cc(CS(=O)(=O)c2ccccc2)nc(-c2ccncc2)[nH]1 | 11.3 |
| NS(=O)(=O)c1ccc(CCNc2nc(CN3CCOCC3)nc3sc4c(c23)CCC4)cc1 | 3.28 |
| Cc1ccc2c(CC(=O)NCC3(N4CCOCC4)CCCCC3)coc2c1C | -5.15 |
| S=C(Nc1ccc2snnc2c1)N1CCN(c2ccccn2)CC1 | 10 |
| CCn1c2ccc(C)cc2c2nnc(SCCN3CCOCC3)nc21 | 4.8 |
| Cc1cccc(N(CC(O)CN2CCOCC2)S(=O)(=O)c2ccccc2)c1 (stereo not drawn) | 11.2 |
| Cc1cccc(NC(=O)CN2C(=O)/C(=C3\SC(=S)N(CC4CCCO4)C3=O)c3ccccc32)c1 (stereo not drawn) | 17.1 |
| CCN1CCc2nc3ccccc3c(C(=O)Nc3ccc(NC(C)=O)cc3)c2C1 | 12.4 |
| COc1ccc(CCN(C)Cc2ccc(F)cc2F)cc1OC | -2.08 |
| Cc1cc(C)c2[nH]c3nc(SCC(=O)O)nnc3c2c1 | 16.7 |
| CC(C)Sc1nnc(-c2ccc(S(=O)(=O)N3CCOCC3)cc2)n1C | 7.81 |
| O=C1CC2(CCN(C(=O)c3ccc(Br)cc3)CC2)Oc2ccccc21 | -30.8 |
| CCCc1[nH]n(-c2nc3ccccc3s2)c(=O)c1C=NCCN1CCOCC1 | -4.58 |
| CS(=O)(=O)Nc1ccc(Cc2noc(-c3ccc4[nH]cc(CCN)c4c3)n2)cc1.O | 18.4 |
| COc1cc(OC)c(C2=NOC(C(=O)N3CCN(C(=O)c4ccco4)CC3)C2)cc1Cl (stereo not drawn) | -12.8 |
| CCOC(=O)C(=O)NC(C)CCc1ccccc1 (stereo not drawn) | 9.43 |

| SMILES | hERG current change (%, negative = inhibition) at 1uM [%] |
| --- | --- |
| Cc1cccc(OCCNC(=O)CCNS(=O)(=O)c2ccc3ccccc3c2)c1 | 6.04 |
| COP(=O)(CC(=O)c1ccccc1)CC(=O)c1ccccc1 | 8.51 |
| Cn1c(OCc2ccco2)nc2c1c(=O)n(Cc1ccc(Cl)c(Cl)c1)c(=O)n2C | 6.62 |
| Cc1ccc(S(=O)(=O)NCCC(=O)N2CCCCCCC2)cc1 | 22.3 |
| Cc1ccc(CNC(=O)c2cnccn2)cc1 | 11.4 |
| Cc1ccccc1NCc1ccc(O)c2ncccc12 | 8.46 |
| CC(C(=O)NC(=O)NC1CCCCC1)N(C)CC(=O)Nc1ccc(F)c(F)c1F (stereo not drawn) | 12.1 |
| O=C1c2[nH]nc(-c3ccccc3O)c2C(c2ccc(F)cc2)N1Cc1ccco1 (stereo not drawn) | 13.1 |
| Cc1ccc(C(=O)NCCN2C3=NC[C@H](C)N3C[C@H]2Cc2ccc(O)cc2)cc1Br | 9.94 |
| CCOc1ccc(NC(=O)C(=O)NCCN2CCN(S(=O)(=O)c3ccc(C)cc3)CC2)cc1 | 11.6 |
| CSc1ccc(CN2CCN(C(=O)c3ccc([N+](=O)[O-])cc3)CC2)cc1.O=C(O)C(=O)O | -78.1 |
| CN1CCN(C(=O)c2ccc3c(Cl)c4c(nc3c2)CCCC4)CC1 | -0.735 |
| CCc1ccc2oc(=O)cc(CN3CCN(Cc4ccccc4)CC3)c2c1 | -17.6 |
| CS(=O)(=O)O.Oc1ccc(C2CNCCc3c2cc(O)c(O)c3Cl)cc1 (stereo not drawn) | -0.982 |
| O=C(CCCCCn1c(=O)[nH]c2ccccc2c1=O)NCCCN1CCN(c2ccccc2F)CC1 | -84.6 |
| COc1ccc(N2CCN(C(=O)CN3C(=O)C4CC=CCC4C3=O)CC2)cc1 (stereo not drawn) | 15.7 |
| COc1ccc2oc(=O)cc(-c3cc4ccccc4o3)c2c1 | -1.03 |
| O=C(CN(Cc1ccccc1Cl)C(=O)CN1C(=O)CSc2ccccc21)NC1CC1 | -30.7 |
| CCCCC(=O)Nc1ccc2c(c1)nc(CN1CCN(C(=O)OCC)CC1)n2C | 13.1 |
| CCOc1ccc(C(=O)N2CCCN(C(=O)c3ccc(OCC)cc3)CC2)cc1 | -69.3 |
| CCOc1ccccc1CNCCc1ccc2c(c1)OCO2.Cl | 1.75 |
| Nc1ncnc(Nc2c(F)cccc2F)n1 | 7.67 |
| N#Cc1cccnc1N1CCN(C(=O)c2cccs2)CC1 | 7.29 |
| O=c1[nH]c(Cn2nnc(-c3ccccc3)n2)nc2scc(-c3ccccc3)c12 | 13.1 |

| SMILES | hERG current change (%, negative = inhibition) at 1uM [%] |
| --- | --- |
| CSC(=NC#N)N1CCN(c2ccc([N+](=O)[O-])cc2)CC1 | -80.9 |
| CC1Cc2cc(/C(O)=C3\C(=O)C(=O)N(Cc4ccncc4)C3c3ccccc3F)ccc2O1 (stereo not drawn) | 17.9 |
| Cc1cccn2c(=O)c3cc(C(=O)NC4CCCCC4)n(C)c3nc12 | 13.8 |
| COc1ccc(S(=O)(=O)NCCC(C)C)cc1C | 4.62 |
| CCn1ccnc1CN1CCC(n2nccc2NC(=O)c2ccccc2OC)CC1 | -64.9 |
| OC1CCC(NC(=S)Nc2ccc(SC(F)F)cc2)CC1 (stereo not drawn) | 6.06 |
| C=CCC(=O)N(CC)CC1CCCN(CCc2cccc(F)c2)C1 (stereo not drawn) | -17.6 |
| CCN(CC)Cc1c(O)ccc2occ(C(=O)c3ccc(OC)cc3)c12 | -64.2 |
| CCCCOc1ccc(C2=CSC3=NCCN23)cc1[N+](=O)[O-] | -52.1 |
| CC(C)Oc1ccc(CN2CCC(n3nccc3NC(=O)C3CC3)CC2)cc1 | -68.4 |
| CCN(C(=O)CSc1nc2ccccc2c(=O)n1-c1ccc(C)cc1)C1CCS(=O)(=O)C1 (stereo not drawn) | 1.16 |
| COc1ccc(NC(=O)CN2CCN(c3ccccc3Cl)CC2)cc1 | 1.08 |
| O=C(Nc1cccc(Cl)c1N1CCOCC1)c1ccco1 | 4.55 |
| Cc1ccc(C)c(NC(=S)NNC(=O)c2csc(C(C)C)c2)c1 | 0.742 |
| O=S(=O)(c1cccs1)N1CN(C2CCCCC2)c2nc3ccccc3nc21 | 0.376 |
| COc1ccc(OCC(=O)Nc2c3c(nn2-c2ccccc2)CS(=O)(=O)C3)cc1 | 7.69 |
| COc1ccc2c(CN3CC=C(c4ccccc4)CC3)cc(=O)oc2c1 | 13.1 |
| Cc1ccc(-n2ncc3c2CC(C)(C)CC3NC(=O)CCn2cncn2)cc1 (stereo not drawn) | -78.5 |
| CSc1ccc(C(=O)C2CCCN(Cc3cccnc3)C2)cc1 (stereo not drawn) | -4.37 |
| CCCc1ccc(-c2cc(C(=O)NCCc3ccc(S(N)(=O)=O)cc3)c3ccccc3n2)cc1 | 16.3 |
| CCCc1cc(=O)oc2c(C)c(OCC(=O)NCCN3CCOCC3)ccc12 | -6.02 |
| Cc1ccc(CN2CCN(Cc3cccn3-c3nccs3)CC2CCO)cc1 (stereo not drawn) | -79.7 |
| O=C(CCN1CCOCC1)Nc1ccc2c(c1)CCC2 | 3.78 |
| O=C(O)C1CSC(c2ccccc2)N1C(=O)c1ccco1 (stereo not drawn) | 10 |

| SMILES | hERG current change (%, negative = inhibition) at 1uM [%] |
| --- | --- |
| CC(CCN1C(Nc2ccccc2)=NC[C@@H]1Cc1ccccc1)c1ccccc1 (stereo partly drawn) | -52.7 |
| COc1ccc(OC)c(C(=O)c2coc3ccc(O)c(CN4CCOCC4)c23)c1 | -6.28 |
| CCN(CC)CCN(C(=O)C1=COCCO1)c1nc2c(OC)ccc(OC)c2s1.Cl | -84.9 |
| O=C(c1ccc(Cl)cc1)N1CCN(CCOc2ccccc2)CC1 | -12.4 |
| COc1ccccc1C(=O)Nc1ccnn1C1CCN(C(C)CSC)CC1 (stereo not drawn) | -10.6 |
| CCC(=O)Nc1ccc2oc(-c3ccccc3Br)nc2c1 | 9.07 |
| COc1cc(OC)cc(C(=O)NCC(=O)OC2CCCCC2=O)c1 (stereo not drawn) | -1.67 |
| Cc1nn(-c2ccccn2)c2c1-c1nc(N3CCOCC3)ncc1CC2 | 8.1 |
| COC(=O)CSc1nnc(CSc2nc(C)cc(C)n2)n1Cc1ccco1 | 11.5 |
| C=C1CC2C3CC[C@@]4(OCOC45COCO5)[C@@]3(C)C(O)CC2[C@@]2(C)CCC(=O)C=C12 (stereo partly drawn) | 13.6 |
| Cc1ccc(C(=O)N[C@@H](C)CN2C3=NC[C@H](C(C)C)N3C[C@H]2Cc2ccc(O)cc2)cc1Br | -34.3 |
| CC(C)N(CCNC(=O)COc1ccc2oc3c(c2c1)CCCC3)C(C)C | -52.7 |
| O=C(NCCCn1ccnc1)/C(=C/c1ccco1)NC(=O)c1ccco1 | -10.2 |
| O=C(Nc1ccnn1C1CCN(C2CCC2)CC1)c1ccccc1Cl | -28.4 |
| Cc1ccc(CSCCNS(C)(=O)=O)cc1 | 10.9 |
| CN(CC#CC(O)(c1ccccc1)c1ccccc1)C(C)(C)C | -40.8 |
| CCCCOc1ccc(Cc2c(COCC)[nH]c(=S)[nH]c2=O)cc1 | 13 |
| CCOC(=O)C1(Cc2cccc(F)c2)CCN(CC2CC2)CC1 | -2.54 |
| O=C(NCc1cc(C(F)(F)F)cc(C(F)(F)F)c1)C1CC(c2ccc(C(F)(F)F)cc2)=NO1 (stereo not drawn) | 18.6 |
| CCOc1ccc(CNCCc2ccc3c(c2)OCO3)cc1 | -52.6 |
| COc1ccc(NC(=O)c2cccc(S(=O)(=O)N3CCCC3)c2)cc1OC | 2.14 |
| CCOC(=O)c1[nH]c2ccc(Br)cc2c1NC(=O)CCN1CCCC(C)C1 (stereo not drawn) | -66.8 |
| Cc1ccc(CN2CCN(Cc3cc4ccccc4o3)CC2CCO)cc1 (stereo not drawn) | -12.5 |
| COc1cc(/C=N/N2CCN(Cc3ccc(Cl)cc3)CC2)cc(Br)c1O | 9.38 |
